Outcome data for six compounds are collected here from PubChem BioAssay AID1963317 (National Center for Advancing Translational Sciences (NCATS), 2024).

Each structure is given as a SMILES string. Inconclusive results are not listed. The source made the active and inactive calls. Calls come from the whole dose curve.

Sequence of Tyrosine-protein kinase ABL1 (Homo sapiens) (P00519 whole entry, looked up): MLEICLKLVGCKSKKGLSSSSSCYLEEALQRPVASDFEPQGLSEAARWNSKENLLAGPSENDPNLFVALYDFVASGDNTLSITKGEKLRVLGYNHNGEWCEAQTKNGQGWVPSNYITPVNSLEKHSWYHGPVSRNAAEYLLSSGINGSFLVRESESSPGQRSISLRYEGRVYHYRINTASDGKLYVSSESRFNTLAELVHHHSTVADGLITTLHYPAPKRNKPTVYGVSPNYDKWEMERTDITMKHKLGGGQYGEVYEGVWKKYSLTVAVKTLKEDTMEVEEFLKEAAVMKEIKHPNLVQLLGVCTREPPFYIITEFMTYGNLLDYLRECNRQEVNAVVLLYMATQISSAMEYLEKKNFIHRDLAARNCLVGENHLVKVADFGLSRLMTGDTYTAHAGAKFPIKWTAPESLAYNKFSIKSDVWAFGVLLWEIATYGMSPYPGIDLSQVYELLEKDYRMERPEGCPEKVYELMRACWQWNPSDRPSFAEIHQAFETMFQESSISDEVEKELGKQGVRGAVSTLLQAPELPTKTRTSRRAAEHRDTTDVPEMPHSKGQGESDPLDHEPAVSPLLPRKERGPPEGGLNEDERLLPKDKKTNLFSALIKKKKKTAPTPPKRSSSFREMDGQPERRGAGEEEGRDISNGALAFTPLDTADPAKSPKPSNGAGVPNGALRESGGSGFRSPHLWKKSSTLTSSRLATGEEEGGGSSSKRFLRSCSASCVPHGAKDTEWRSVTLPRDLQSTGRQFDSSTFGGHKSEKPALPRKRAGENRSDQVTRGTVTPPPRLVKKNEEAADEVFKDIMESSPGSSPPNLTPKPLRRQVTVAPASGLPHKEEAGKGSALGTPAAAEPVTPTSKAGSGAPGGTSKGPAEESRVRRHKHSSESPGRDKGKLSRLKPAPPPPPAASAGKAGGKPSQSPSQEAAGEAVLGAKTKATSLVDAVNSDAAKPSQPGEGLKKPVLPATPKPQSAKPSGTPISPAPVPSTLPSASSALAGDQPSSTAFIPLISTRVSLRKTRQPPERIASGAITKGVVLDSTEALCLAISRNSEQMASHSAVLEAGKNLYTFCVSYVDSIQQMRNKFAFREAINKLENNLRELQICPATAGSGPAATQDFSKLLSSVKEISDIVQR

The test addresses Tyrosine-protein kinase ABL1 (Homo sapiens) (UniProt P00519). Put plainly: ABL1 kinase (ABL1-N-HiBiT) enzymatic inhibition screen - Functional assay. The conditions noted are these: luminescence; series mostly up to 57.5 µM. From the text:
National Center for Advancing Translational Sciences (NCATS),
National Institute of Health (NIH), Maryland
Discovery and optimization of novel protein-binding ligands underlies many of the methods and applications of biology, drug discovery, clinical diagnostics, and environmental toxicology. Assays for detecting the interaction of, for example, a molecule with a macromolecular target also referred to here as the target of interest (TOI) is dependent on a compatible output technology. Depending on the nature and knowledge surrounding the TOI, whether a receptor, enzyme, regulatory subunit or scaffold, or a sequence-defined nucleic acid folded into a complex tertiary structure, assay strategies can vary widely.
Here we exploit ligand-biased changes in the structural dynamics of the target protein to control reporter alpha complementation allowing a non-competitive, non-functional, non-separation measure of ligand-target interaction.
Using a chemical library of >1,200 compounds enriched for scaffolds known to be associated with the inhibition of firefly luciferase (FLuc) activity (PubChem AIDs 2309) we first illustrate and compare the Structural Dynamics Response (SDR) assay vs. the standard functional FLuc enzyme assay (2). Secondly, we show the specificity and sensitivity of the SDR for the Abelson tyrosine kinase (ABL1) compared to the serine/threonine protein kinase A, using an enriched chemical library of 128 compounds selected, in part, for activity annotated with ABL1 kinase activity using the Pharos database (3).
(1) A. S. Dixon et al., NanoLuc Complementation Reporter Optimized for Accurate Measurement of Protein Interactions in Cells.
Chemistry & Biology, 19, 1060 - 1072 (2012).
(3) K. J. Kelleher et al., Pharos 2023: an integrated resource for the understudied human proteome. Nucleic Acids Res 51, D1405-D1416 (2023).
PROTOCOL TABLE (as described by Inglese J, Shamu CE and Guy RK. 2007)
SEQUENCE No. (e.g., 1, 2, 3, etc.); […] (e.g., C. elegans, Compounds, Incubation, Read, etc.); VALUE and DESCRIPTION.
1. Reagent. Dispense 4 uL ABL1-N-HiBiT enzyme per well at a final enzyme concentration of 10 nM in buffer with 87.5 uM ATP (functional assay) into columns 2-48 of four replicate Greiner 1536-well white, solid bottom high base, medium plates per assay. Dispense respective buffer without enzyme at 4 uL/well in column 1 of assay plates using BioRaptr 2.
2. Compounds. Library compounds added at 23 nL/well by pin transfer. DMSO neutral control and imatinib positive control added at 25 nL/well, transfer by Mosquito dispenser.
3. Incubation. Incubate enzyme and compounds at room temperature for 30 min, protected from light.
4. Reagent. (Functional assay) Transfer 25 nL of abltide peptide substrate to each well of four replicate kinase assay plates with Mosquito dispenser.
5. Incubation. (Functional assay) Kinase enzyme incubated with peptide substrate for 3 h at room temperature, protected from light.
6. Reagent. (Functional assay) Add 4 uL/well of Kinase-Glo Plus reagent (Promega) to kinase activity assay plates, in the presence of ATP.
7. Detector. (Functional assay) Luminescence measured using CCD-based camera (ViewLux) with settings as follows: Exposure, 1 sec; Gain, High; Speed, Slow; Binning, 2X.
Inglese J, Shamu CE and Guy RK, Reporting data from high throughput screening of small molecule libraries, Nature Chemical Biology, 2007, 3(8): 438-441. doi.org/10.1038/nchembio0807-438.
Background: HiBiT is a short tag that completes a luciferase, so light tracks the accessible tagged protein.
Turning to `CCNC(=O)C[C@@H]1N=C(c2ccc(Cl)cc2)c2cc(OC)ccc2-n2c(C)nnc21`, the compound was classed as inactive. Turning to `O=[N+]([O-])O[C@H]1CO[C@H]2[C@@H]1OC[C@H]2O[N+](=O)[O-]`, the compound was called inactive. Next, `Cc1[nH]nc2ccc(-c3cncc(OC[C@@H](N)Cc4c[nH]c5ccccc45)c3)cc12`: “inactive”. Regarding `C/C(O)=C(\C#N)C(=O)Nc1cc(Br)ccc1Br`, the result was inactive. Next, `N#Cc1cn([C@@H]2O[C@H](CO)[C@H](O)[C@@H]2O)c2ncnc(N)c12`: “inactive”; `O=C(NCCCNc1nc(Nc2ccc(N3CCOCC3)cc2)ncc1C1CC1)C1CCC1`: “inactive”.
